Assay results: PubChem BioAssay (Tox21)
Inconclusive results are not listed. A number with no mark means an inactive call. Calls of active or inactive are those of the source. Unless noted, calls follow the shape of the dose curve; as a rule, active = well fitted curve in the direction sought with a large enough effect in the repeat runs; inconclusive = weak or mixed curves; inactive = no such curve, though single readings can be large; an effect the other way counts as inactive or inconclusive.

Experiment: qHTS assay to identify small molecule antagonists of the progesterone receptor (PR) signaling pathway - cell viability counter screen (AID 1346798); also: nearly all actives have a fitted effect of over 50% in size
Conditions: PR-UAS-bla HEK293T viability, CellTiter-Glo luminescence, 16 h; series mostly up to 92.4 µM; activity change, negative = cytotoxicity: at the top concentration
Procedure, shortened: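 In the same plates used for the beta-lactamase readout, cell viability of compound- and R5020-treated PR-UAS-bla HEK293T cells (16 hr, 37C) was assessed by CellTiter-Glo luminescence.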
% is scaled to controls: 0 for no effect and ±100 for the full control effect; potency is read from the fitted curve at half-maximal effect.

Row | Structure (SMILES) | Potency | activity change, negative = cytotoxicity
1 | OCC1CC2CC1C1CCC(CO)C21 (stereo not given) | 27.3 µM (active) | 
2 | CC(=O)/C(C)=C/C1C(C)=CCCC1(C)C (stereo not given) |  | 0.488%
3 | O=[N+]([O-])c1cc[n+]([O-])cc1 |  | 7.39%
4 | Nc1ccc(C(=O)N2CC3CC(CN(Cc4ccccc4)C3)C2)cc1 |  | 0.197% [at 42.5 µM]
5 | CC(C)NCC(O)COc1ccc(CC(N)=O)cc1 (stereo not given) |  | 2.14%
6 | CCC(C)N(C)C(=O)c1cc2ccccc2c(-c2ccccc2Cl)n1 (stereo not given) |  | 19% [at 42.5 µM]
7 | CCN(CC)CCOc1ccc2c(c1)C(=O)c1cc(OCCN(CC)CC)ccc1-2 | 13.3 µM (active) | 
8 | C=CC(=O)OCC(C)OCC(C)OCC(C)OC(=O)C=C (stereo not given) |  | 5.25%
9 | O=c1[nH]cnc2ccccc12 |  | 32.5%
10 | CC[C@@H]1C[C@H](N(Cc2cc(C(F)(F)F)cc(C(F)(F)F)c2)C(C)=O)c2cc(C(F)(F)F)ccc2N1C(=O)OC(C)C |  | 0.818%
11 | C[C@H](CCC(=O)O)[C@H]1CC[C@H]2[C@@H]3[C@H](O)C[C@@H]4C[C@H](O)CC[C@]4(C)[C@H]3CC[C@]12C |  | -12.1%
12 | CC(C)c1ccc2c(C(C)C)cc(C(C)C)c(S(=O)(=O)O)c2c1 |  | -20.5%
13 | O=C(/C=C/c1ccc(O)c(O)c1)O[C@@H]1C[C@](O)(C(=O)O)C[C@@H](O)[C@H]1O |  | 8.74%
14 | CCCCC(CC)COCCCN (stereo not given) |  | -22.1%
15 | NC(N)=NN=C(/C=C/c1ccc([N+](=O)[O-])o1)/C=C/c1ccc([N+](=O)[O-])o1 | 23.7 µM (active) | 
16 | CCCCC(CC)(CO)CO |  | -3.75%

Experiment: qHTS assay to identify small molecule agonists of the progesterone receptor (PR) signaling pathway - cell viability counter screen (AID 1346799; calls by dose curve; also: nearly all actives have a fitted effect of over 45% in size)
Conditions: PR-UAS-bla HEK293T viability, CellTiter-Glo luminescence, 16 h; series mostly up to 92.4 µM; activity change, negative = cytotoxicity: at the top concentration
Procedure, shortened: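 Multiplexed viability read: CellTiter-Glo luminescence, 30 min RT, following LiveBLAzer FRET measurement on PR-UAS-bla HEK293T cells exposed to compounds 16 hr.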

Row | Structure (SMILES) | activity change, negative = cytotoxicity | Potency
17 | CC(=O)N(CC(=O)N(C)C)c1ccccc1 | 25% [at 42.5 µM] | 
18 | COC(=O)C(C)=O | 20.7% | 
19 | CC(=O)O[C@@H]1C(=O)O[C@@H]2[C@H]1OC(=O)[C@@H]2OC(C)=O | 13.7% [at 42.5 µM] | 
20 | CC(C)NCC(O)COc1ccc(CC(N)=O)cc1 (stereo not given) | 3.1% | 
21 | CCC(C)N(C)C(=O)c1cc2ccccc2c(-c2ccccc2Cl)n1 (stereo not given) | 17.8% [at 42.5 µM] | 
22 | CCN(CC)CCOc1ccc2c(c1)C(=O)c1cc(OCCN(CC)CC)ccc1-2 |  | 16.8 µM (active)
23 | C=CC(=O)OCC(C)OCC(C)OCC(C)OC(=O)C=C (stereo not given) | 15.5% | 
24 | CC[C@@H]1C[C@H](N(Cc2cc(C(F)(F)F)cc(C(F)(F)F)c2)C(C)=O)c2cc(C(F)(F)F)ccc2N1C(=O)OC(C)C | 12.6% | 
25 | CC(CN)CCCN (stereo not given) | 2.1% | 
26 | C[C@H](CCC(=O)O)[C@H]1CC[C@H]2[C@@H]3[C@H](O)C[C@@H]4C[C@H](O)CC[C@]4(C)[C@H]3CC[C@]12C | -3.02% | 
27 | O=C(CCN1CCN2CCCC2C1)N1c2ccccc2Sc2ccc(Cl)cc21 (stereo not given) | -27.9% [at 19 µM] | 
28 | CC(C)c1ccc2c(C(C)C)cc(C(C)C)c(S(=O)(=O)O)c2c1 | -20.7% | 
29 | O=C(/C=C/c1ccc(O)c(O)c1)O[C@@H]1C[C@](O)(C(=O)O)C[C@@H](O)[C@H]1O | -8.4% | 
30 | CCOc1nc2cccc(C(=O)O)c2n1Cc1ccc(-c2ccccc2-c2nn[nH]n2)cc1 | 0.637% [at 42.5 µM] | 
31 | CCCCc1cc2ccccc2c(OCCN(C)C)n1 | -13.8% [at 42.5 µM] | 
32 | Oc1ccc2c(c1)OCO2 | -16% | 
33 | NC(N)=NN=C(/C=C/c1ccc([N+](=O)[O-])o1)/C=C/c1ccc([N+](=O)[O-])o1 |  | 23.7 µM (active)
34 | CCCCCCCCCCCCC(=O)O |  | 19.4 µM (active)
35 | SC1CCCC1 | -0.578% | 
36 | Cc1cc(O)ccc1N | 0% | 

Experiment: qHTS assay to identify small molecule antagonists of the TGF-beta/Smad signaling pathway - cell viability counter screen (AID 1346824); also: nearly all actives have a fitted effect of over 50% in size
Conditions: SBE-bla HEK293T viability, CellTiter-Glo luminescence; series mostly up to 76.8 µM; viability change, negative = cytotoxic: at the top concentration
Procedure, shortened: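 Cytotoxicity counter-screen run in the same wells as the beta-lactamase Smad reporter read: CellTiter-Glo luminescence after 30 min at room temperature. HEK 293T SBE-bla cells had 5 hr compound exposure at 37 C with TGF-beta1 (0.25 ng/mL stock).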

Row | Structure (SMILES) | viability change, negative = cytotoxic | Potency
37 | OCC1CC2CC1C1CCC(CO)C21 (stereo not given) | -20% | 
38 | CC(=O)/C(C)=C/C1C(C)=CCCC1(C)C (stereo not given) | 8.94% | 
39 | CC(=O)N(CC(=O)N(C)C)c1ccccc1 | 3.45% [at 35.3 µM] | 
40 | COC(=O)C(C)=O | 4.4% | 
41 | Nc1ccc(C(=O)N2CC3CC(CN(Cc4ccccc4)C3)C2)cc1 | -10.7% [at 35.3 µM] | 
42 | CC(=O)O[C@@H]1C(=O)O[C@@H]2[C@H]1OC(=O)[C@@H]2OC(C)=O | -1.26% [at 35.3 µM] | 
43 | CC(C)NCC(O)COc1ccc(CC(N)=O)cc1 (stereo not given) | 4.55% | 
44 | CC(C)(C)C(=O)OCOP(=O)(COCCn1cnc2c(N)ncnc21)OCOC(=O)C(C)(C)C | -21.5% [at 35.3 µM] | 
45 | Cc1c(Cn2ccnc2)c2ccccc2n1CCC(=O)O | 3.55% [at 35.3 µM] | 
46 | CCC(C)N(C)C(=O)c1cc2ccccc2c(-c2ccccc2Cl)n1 (stereo not given) | 9.54% [at 35.3 µM] | 
47 | CCN(CC)CCOc1ccc2c(c1)C(=O)c1cc(OCCN(CC)CC)ccc1-2 | -10.7% [at 35.3 µM] | 
48 | CCCCOc1ccc(CC(=O)NO)cc1 | 1% [at 35.3 µM] | 
49 | C=CC(=O)OCC(C)OCC(C)OCC(C)OC(=O)C=C (stereo not given) | 29.7% | 
50 | O=c1[nH]cnc2ccccc12 | 12.5% | 
51 | c1ccc(OCc2ccc(CCCN3CCOCC3)cc2)cc1 | -2.89% [at 35.3 µM] | 
52 | CCOC(=O)C1=C(C)NC(C)=C(C(=O)OC)C1c1cccc([N+](=O)[O-])c1 (stereo not given) | -2.47% [at 35.3 µM] | 
53 | CC(C)(C)c1cc(O)c(C(C)(C)C)cc1O | -2.72% | 
54 | Oc1ccc(C(O)CNCCCCCCNCC(O)c2ccc(O)c(O)c2)cc1O (stereo not given) | -2.43% [at 35.3 µM] | 
55 | CC[C@@H]1C[C@H](N(Cc2cc(C(F)(F)F)cc(C(F)(F)F)c2)C(C)=O)c2cc(C(F)(F)F)ccc2N1C(=O)OC(C)C | -0.449% | 
56 | CN(C(=O)CCCOc1ccc2[nH]c(=O)ccc2c1)C1CCCCC1 | 6.72% [at 35.3 µM] | 

Row | Structure (SMILES) | viability change, negative = cytotoxic | Potency
57 | CC(CN)CCCN (stereo not given) | 0.778% | 
58 | CCCCCOC(=O)c1ccc(O)cc1 | -13.4% | 
59 | C[C@H](CCC(=O)O)[C@H]1CC[C@H]2[C@@H]3[C@H](O)C[C@@H]4C[C@H](O)CC[C@]4(C)[C@H]3CC[C@]12C | -17.6% | 
60 | O=C(CCN1CCN2CCCC2C1)N1c2ccccc2Sc2ccc(Cl)cc21 (stereo not given) | 0.3% [at 15.8 µM] | 
61 | CC(C)c1ccc2c(C(C)C)cc(C(C)C)c(S(=O)(=O)O)c2c1 | 3.59% | 
62 | CC1(C)CCC(C)(C)c2cc(NC(=O)c3ccc(C(=O)O)cc3)ccc21 | -4.98% [at 35.3 µM] | 
63 | O=C(/C=C/c1ccc(O)c(O)c1)O[C@@H]1C[C@](O)(C(=O)O)C[C@@H](O)[C@H]1O | -3.99% | 
64 | CCOc1nc2cccc(C(=O)O)c2n1Cc1ccc(-c2ccccc2-c2nn[nH]n2)cc1 | -5.25% [at 35.3 µM] | 
65 | CCc1nn(C2CCCCC2)c2cc(C3(C#N)CCC(C(=O)O)CC3)ccc12 (stereo not given) | 0.365% | 
66 | CCOc1ccc2[nH]cc(C(=O)NCc3ccccc3)c(=O)c2n1 | 6.34% | 
67 | CCCCc1cc2ccccc2c(OCCN(C)C)n1 | -4.4% [at 35.3 µM] | 
68 | CCCCC(CC)COCCCN (stereo not given) | 1.55% | 
69 | Oc1ccc2c(c1)OCO2 | 18% | 
70 | NC(N)=NN=C(/C=C/c1ccc([N+](=O)[O-])o1)/C=C/c1ccc([N+](=O)[O-])o1 |  | 23.9 µM (active)
71 | CCCCCCCCCCCCC(=O)O | -8.4% | 
72 | CCCCC(CC)(CO)CO | -15.3% | 
73 | SC1CCCC1 | 11.3% | 
74 | Cc1cc(O)ccc1N | 12.4% | 
75 | Cc1ccc(C(=O)C(C)CN2CCCCC2)cc1 (stereo not given) | -5.57% [at 35.3 µM] | 
